PubChem BioAssay (Tox21)
Inconclusive results are not listed. Activity calls are given as the source filed them. Unless noted, calls follow the shape of the dose curve; as a rule, active = well fitted curve in the direction sought with a large enough effect in the repeat runs; inconclusive = weak or mixed curves; inactive = no such curve, though single readings can be large; an effect the other way counts as inactive or inconclusive.

How the values were obtained:
[1] = qHTS assay to identify small molecule agonists of the peroxisome proliferator-activated receptor delta (PPARd) signaling pathway - cell viability counter screen (AID 743211); also: nearly all actives have a fitted effect of over 55% in size
Method in brief: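 Multiplexed format: after the 2 h room-temperature LiveBLAzer B/G FRET step, CellTiter-Glo was added to the same wells. Luminescence after 30 min gave cell viability; compound exposure was 17 h at 37C.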

[2] = target: Peroxisome proliferator-activated receptor delta (Homo sapiens) (UniProt Q03181); assay: qHTS assay to identify small molecule agonists of the peroxisome proliferator-activated receptor delta (PPARd) signaling pathway (AID 743212; calls by dose curve)
Sequence of Peroxisome proliferator-activated receptor delta (Homo sapiens) (Q03181 whole entry, looked up): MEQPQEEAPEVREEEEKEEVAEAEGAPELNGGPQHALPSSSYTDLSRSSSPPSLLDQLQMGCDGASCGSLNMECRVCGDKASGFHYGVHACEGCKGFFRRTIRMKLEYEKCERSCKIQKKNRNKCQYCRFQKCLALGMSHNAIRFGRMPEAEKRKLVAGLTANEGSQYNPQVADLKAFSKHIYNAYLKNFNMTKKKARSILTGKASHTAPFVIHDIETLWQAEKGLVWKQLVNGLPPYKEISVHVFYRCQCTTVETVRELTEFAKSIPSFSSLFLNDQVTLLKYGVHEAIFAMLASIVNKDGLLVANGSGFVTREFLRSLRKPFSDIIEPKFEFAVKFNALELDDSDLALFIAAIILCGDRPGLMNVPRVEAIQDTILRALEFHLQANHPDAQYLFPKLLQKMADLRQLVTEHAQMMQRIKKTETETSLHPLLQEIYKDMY
Method in brief: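 GeneBLAzer PPARd UAS-bla HEK293H cells (beta-lactamase reporter under UAS control), plated and rested 5 h at 37 C, then exposed to compounds in DMSO at 37 C; LiveBLAzer B/G FRET substrate added, 2 h room temperature, fluorescence read.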

[3] = qHTS assay to identify small molecule antagonists of the peroxisome proliferator-activated receptor delta (PPARd) signaling pathway - cell viability counter screen (AID 743213); also: nearly all actives have a fitted effect of over 50% in size
Method in brief: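 HEK293H cells with the PPARd UAS-bla reporter, co-treated 17 h at 37 C with compounds and L165041 (300 nM final), were lysed with CellTiter-Glo. Luminescence indicated viable cell content.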

[4] = target: Peroxisome proliferator-activated receptor delta (Homo sapiens) (UniProt Q03181); assay: qHTS assay to identify small molecule antagonists of the peroxisome proliferator-activated receptor delta (PPARd) signaling pathway (AID 743215; active = well fitted inhibition curve with a large enough effect in the signal ratio in the repeat runs, not every such curve was filed as active; the % refers to the signal ratio;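 also: cells stimulated with agonist L165041 at 300 nM final during compound exposure; series mostly up to about 62 µM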)
Method in brief: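 PPARd-bla HEK293H cells (UAS-bla reporter) preincubated 5 h, then given compound plus 300 nM final L165041 agonist for 17 h at 37 C. Beta-lactamase activity read by LiveBLAzer B/G FRET substrate fluorescence after 2 h at room temperature.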

[5] = target: Bile acid receptor (Homo sapiens) (UniProt Q96RI1); assay: qHTS assay to identify small molecule antagonists of the farnesoid-X-receptor (FXR) signaling pathway (AID 743217; active = well fitted inhibition curve with a large enough effect in the signal ratio in the repeat runs, not every such curve was filed as active; the % refers to the signal ratio)
Sequence of Bile acid receptor (Homo sapiens) (Q96RI1 whole entry, looked up): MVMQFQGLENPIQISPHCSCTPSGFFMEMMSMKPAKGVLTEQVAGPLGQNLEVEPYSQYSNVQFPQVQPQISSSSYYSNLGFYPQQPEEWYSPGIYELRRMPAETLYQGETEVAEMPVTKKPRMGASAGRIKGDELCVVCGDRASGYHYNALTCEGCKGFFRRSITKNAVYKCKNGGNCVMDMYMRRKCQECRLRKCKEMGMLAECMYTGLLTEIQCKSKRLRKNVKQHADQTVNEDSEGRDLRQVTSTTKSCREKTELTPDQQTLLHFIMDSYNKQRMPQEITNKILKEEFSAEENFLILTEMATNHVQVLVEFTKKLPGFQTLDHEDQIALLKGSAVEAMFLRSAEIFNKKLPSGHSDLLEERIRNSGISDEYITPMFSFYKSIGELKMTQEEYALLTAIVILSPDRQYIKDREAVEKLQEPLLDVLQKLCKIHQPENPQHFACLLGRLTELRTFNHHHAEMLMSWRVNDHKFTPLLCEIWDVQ
Method in brief: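 FXR-UAS-bla HEK 293T cells (beta-lactamase reporter) given compound plus chenodeoxycholic acid (50 uM final), 16 h at 37C. LiveBLAzer B/G FRET substrate added for 2 h at room temperature; fluorescence read.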

[6] = target: Bile acid receptor (Homo sapiens) (UniProt Q96RI1); assay: qHTS assay to identify small molecule agonists of the farnesoid-X-receptor (FXR) signaling pathway (AID 743220; active = well fitted activation curve with a large enough effect in the signal ratio in the repeat runs, not every such curve was filed as active; the % refers to the signal ratio)
Method in brief: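 Beta-lactamase reporter under UAS control in GeneBLAzer FXR HEK 293T cells (5000/well) measured with LiveBLAzer FRET substrate after 2 h at room temperature. Compound exposure lasted 16 h at 37C.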

[7] = qHTS assay to identify small molecule antagonists of the farnesoid-X-receptor (FXR) signaling pathway - cell viability counter screen (AID 743221; active = well fitted cell-killing curve with a large enough effect in the repeat runs, not every such curve was filed as active; also: nearly all actives have a fitted effect of over 50% in size)
Method in brief: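 CellTiter-Glo, 30 min RT, luminescence; same wells as the LiveBLAzer FRET read. Cells: FXR-UAS-bla HEK 293T. Treatment: compound with chenodeoxycholic acid 50 uM final, 16 h at 37 C.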

[8] = target: Vitamin D3 receptor (Homo sapiens) (UniProt P11473); assay: qHTS assay to identify small molecule antagonists of the vitamin D receptor (VDR) signaling pathway (AID 743223; active = well fitted inhibition curve with a large enough effect in the signal ratio in the repeat runs, not every such curve was filed as active; the % refers to the signal ratio)
Sequence of Vitamin D3 receptor (Homo sapiens) (P11473 whole entry, looked up): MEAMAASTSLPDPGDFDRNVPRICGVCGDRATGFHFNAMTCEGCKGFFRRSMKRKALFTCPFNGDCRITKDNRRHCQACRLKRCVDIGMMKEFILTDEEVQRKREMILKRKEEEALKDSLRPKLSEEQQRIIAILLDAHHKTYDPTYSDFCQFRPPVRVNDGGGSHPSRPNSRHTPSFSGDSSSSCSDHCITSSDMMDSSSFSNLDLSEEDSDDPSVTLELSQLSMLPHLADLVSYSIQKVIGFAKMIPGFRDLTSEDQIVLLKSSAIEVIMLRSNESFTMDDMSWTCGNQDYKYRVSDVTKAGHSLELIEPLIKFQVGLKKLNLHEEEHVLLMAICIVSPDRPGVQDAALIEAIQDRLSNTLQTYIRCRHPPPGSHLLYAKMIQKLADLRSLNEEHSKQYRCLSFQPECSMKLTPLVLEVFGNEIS
Method in brief: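 After VDR-bla cells are plated and left 4 h at 37C, DMSO-dissolved compounds and 3 nM (final) calcitriol agonist are added. Incubation continues 16 h at 37C; FRET beta-lactamase substrate then develops 2 h at room temperature.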

[9] = qHTS assay to identify small molecule antagonists of the vitamin D receptor (VDR) signaling pathway - cell viability counter screen (AID 743225); also: nearly all actives have a fitted effect of over 50% in size
Method in brief: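 Cytotoxicity toward the VDR-bla HEK 293T line was scored by ATP-based CellTiter-Glo luminescence, read in the wells already used for the beta-lactamase readout after 16 h compound treatment under 3 nM 1-alpha,25-dihydroxyvitamin D3 stimulation.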

[10] = qHTS assay to identify small molecule agonists of the NFkB signaling pathway (AID 1159509; active = well fitted curve in the direction sought with a large enough effect in the signal ratio in the repeat runs, not every such curve was filed as active; the % refers to the signal ratio; also: series mostly up to about 61 µM)
Method in brief: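 NFkB-bla ME-180 cells with a beta-lactamase reporter under an NF-kB response element were plated overnight, treated with compounds in DMSO for 5 hr at 37 C, then loaded with FRET substrate for 1.5 hr at room temperature.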

[11] = qHTS assay to identify small molecule agonists of the NFkB signaling pathway - cell viability counter screen (AID 1159515; calls by dose curve; also: series mostly up to about 61 µM; nearly all actives have a fitted effect of over 55% in size)
Method in brief: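 NFkB-bla ME-180 cells, 2,000/well, plated overnight at 37 C; compound added for 5 hr at 37 C. Viability read in the same wells as the bla reporter, by CellTiter-Glo luminescence after 30 min at room temperature.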

[12] = qHTS assay to identify small molecule agonists of the endoplasmic reticulum stress response signaling pathway (AID 1159516; active = well fitted activation curve with a large enough effect in the signal ratio in the repeat runs, not every such curve was filed as active; the % refers to the signal ratio)
Method in brief: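 CellSensor ESRE-bla HeLa cells, 1,500 per well, plated overnight, then exposed to compounds for 5 hr at 37 C. Beta-lactamase reporter read with LiveBLAzer B/G FRET substrate after 2 hr at room temperature, 405 nm excitation, 460 and 530 nm emission.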

[13] = qHTS assay to identify small molecule agonists of the endoplasmic reticulum stress response signaling pathway - cell viability counter screen (AID 1159517; calls by dose curve;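 also: HeLa cells carrying an ER stress response element beta-lactamase reporter; series mostly up to about 61 µM; nearly all actives have a fitted effect of over 50% in size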)
Method in brief: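 Luminescence readout: CellTiter-Glo, 30 min RT, same wells as the ESRE-bla reporter read. HeLa ESRE-bla, 1,500 cells/well, o/n 37 C; cpd 5 hr 37 C/5% CO2.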

[14] = qHTS assay to identify small molecule antagonists of the retinoid-related orphan receptor gamma (ROR-gamma) signaling pathway - cell viability counter screen (AID 1159520); also: nearly all actives have a fitted effect of over 50% in size
Method in brief: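 Tet-on ROR gamma CHO cells (1,000/well) were plated 4 hr, given compounds in DMSO for 2 hr at 37 C, then induced with 1 uM final doxycycline for 16 hr. Viability was read as ATP by CellTiter-Glo luminescence after 30 min.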

[15] = target: Nuclear receptor ROR-gamma (Homo sapiens) (UniProt P51449); assay: qHTS assay to identify small molecule antagonists of the retinoid-related orphan receptor gamma (ROR-gamma) signaling pathway (AID 1159521)
Method in brief: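 Readout: ONE-Glo luciferase luminescence, 30 min at room temperature. System: Tet-on RORγ CHO, RORE-LUC. Sequence: compound 2 h, doxycycline 1 uM final, 16 h at 37 C.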

[16] = qHTS assay to identify small molecule agonists of the AP-1 signaling pathway - cell viability counter screen (AID 1159525; calls by dose curve; also: nearly all actives have a fitted effect of over 55% in size)
Method in brief: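 ME-180 AP-1-bla, 2500 cells/well, Opti-MEM + 0.5% dialyzed FBS; overnight 37 °C; cpd 15-pt titration, 5 h 37 °C; CellTiter-Glo 30 min RT; luminescence read; normalised to TOAB and DMSO controls.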

[17] = qHTS assay to identify small molecule agonists of the AP-1 signaling pathway (AID 1159526; calls by dose curve)
[18] = qHTS assay to identify small molecule agonists of the farnesoid-X-receptor (FXR) signaling pathway - cell viability counter screen (AID 743218); also: nearly all actives have a fitted effect of over 45% in size
Method in brief: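 FXR-UAS-bla HEK 293T cells exposed to compounds for 16 h at 37C. Cytotoxicity read in the same wells by CellTiter-Glo luminescence after 30 min at room temperature, following the beta-lactamase FRET read.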

[19] = target: Vitamin D3 receptor (Homo sapiens) (UniProt P11473); assay: qHTS assay to identify small molecule agonists of the vitamin D receptor (VDR) signaling pathway (AID 743222; calls by dose curve)
Method in brief: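 VDR-bla cells plated 4 h at 37 C, then exposed to compounds for 16 h at 37 C. Beta-lactamase reporter activity measured by fluorescence after 2 h room-temperature loading with LiveBLAzer B/G FRET substrate.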

[20] = qHTS assay to identify small molecule agonists of the vitamin D receptor (VDR) signaling pathway - cell viability counter screen (AID 743224)
Method in brief: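 VDR-bla cells, 4 h after plating, exposed to compounds for 16 h at 37C; viability then read in the same wells as CellTiter-Glo luminescence after 30 min at room temperature, following the bla FRET read.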

Measured: outcome

OCC1CCC(CO)CC1 (stereo not drawn)
not listed: [18] | [19] | [20]
inactive: all other assays above

O=C[O][Al]([O]C=O)[O]C=O
not listed: [7] | [8]
inactive: all other assays above

O=C(CCCl)NCCc1ccccc1
inactive: all assays above

O/N=C/C=N/O
not listed: [5] | [6]
inactive: all other assays above

CC(=O)CC(=O)Nc1ccc(C)cc1C
not listed: [8] | [19]
inactive: all other assays above

Nc1nnnn1-c1ccccc1
not listed: [7] | [8] | [18]
inactive: all other assays above

CO[Si](CCCn1c(=O)n(CCC[Si](OC)(OC)OC)c(=O)n(CCC[Si](OC)(OC)OC)c1=O)(OC)OC
not listed: [5] | [6] | [8] | [20]
inactive: all other assays above

CC(N)CCCC(C)(C)O (stereo not drawn)
not listed: [5] | [6] | [20]
inactive: all other assays above

Cc1ccc2c(c1)C(=O)c1ccccc1C2=O
not listed: [5] | [6]
inactive: all other assays above

CCCCCCCCCCCCCBr
not listed: [8] | [9] | [19]
inactive: all other assays above

CN(C)C(C)(C)CO
not listed: [7]
inactive: all other assays above

C=CCCCCCCCC
not listed: [5] | [6] | [8]
inactive: all other assays above

CN(C)CCOC(=O)C(c1ccccc1)C1(O)CCCC1 (stereo not drawn)
not listed: [5] | [6] | [20]
inactive: all other assays above

CC(C)NC(=O)c1ccc(C=O)cc1
not listed: [5] | [6] | [8] | [20]
inactive: all other assays above

CC(=O)CCC1=C(C)CCCC1(C)C
not listed: [5] | [6] | [8] | [20]
inactive: all other assays above

CCOc1cccc(N)c1
not listed: [5] | [6] | [8]
inactive: all other assays above
